Source: PubChem
Most compounds without a hit are left out; they make up all but 1.2% or so of the library.
BRCA1 expr act: increases BRCA1 expression | MCF7-BRCA1-FFLuc reporter, luminescence, 48 h; response scale: scaled: vehicle 0%, 10 µM genistein 100% | Potency, µM (doses to about 46.1 µM), for the others: at the highest dose activation, most hits filed as activators | 380,000 tested, 1.1% active | AID 624202; note: nearly all actives have a fitted effect of over 80% in size
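Cells: MCF7-BRCA1-FFLuc, 2000/well. Exposure: 48 h, 37 °C, 5% CO2. Read: luminescence, 15 min post-substrate. Controls: genistein 10 microM (maximal activation), DMSO (neutral).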
ERG-DNA inh: ERG Ets/DNA interaction inhibition; 370,000 tested, 0.028% active; fluorescence polarization, His-ERG Ets domain / labelled DNA; P11308; Potency, µM (highest dose often 76.9 µM), inactives show top-dose FP activity, negative = inhibition, actives largely listed as inhibitors; active = well fitted inhibition curve with a large enough effect in the polarisation, with a control signal flat; inconclusive = small, poorly fitted or top-dose-only effect, or effect the other way, or a change in a side signal; inactive = no such curve, though single readings can be large or run the other way; the % refers to the polarisation;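 note: polarization taken with two DNA probes labelled with fluorescein and Texas red; % of control where 0% means no effect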
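His-tagged ERG Ets domain (1 uM in the protein solution; 300mM KCl, 50mM Tris-HCl, 1mM EDTA, 1mM DTT, pH 7.5) received compound, then a probe mix of 5 nM fluorescein-DNA and 100nM Texas-615-DNA. Fluorescence polarization was read for both dyes.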
Apoferritin bind: candidate novel general anesthetic via apoferritin binding. AID 485281. apoferritin/1-aminoanthracene competitive binding, fluorescence. 350,000 tested, 0.074% active. Potency, µM (top dose mostly 77.5 µM), for the others: top-dose activity change, negative = displacement, actives largely listed as inhibitors; note: % is set by controls: 0 for no effect and ±100 for the full control effect; nearly all actives have a fitted effect of over 20% in size
Target sequence (P02791 2-175 limits assumed): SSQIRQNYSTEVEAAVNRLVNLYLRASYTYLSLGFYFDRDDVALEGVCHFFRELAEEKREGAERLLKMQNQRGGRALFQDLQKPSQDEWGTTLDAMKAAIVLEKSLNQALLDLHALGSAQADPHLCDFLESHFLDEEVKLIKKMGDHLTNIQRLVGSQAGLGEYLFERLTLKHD
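Horse-spleen apoferritin (10 uM) was mixed with 50% saturated 1-aminoanthracene in PBS, exposed to compounds for 10 min at room temperature, and read for fluorescence (ex 380 nm, em 535 nm). Competitive displacement was fitted with a four-parameter Hill equation.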
RGS12 GoLoco inh: blocks human Gai1 binding to RGS12 GoLoco peptide, red readout; Gai1:RGS12 GoLoco peptide FP, rhodamine, 10 min; Potency, µM (highest dose often 61.6 µM), for inactives: top-dose activity, negative = inhibition, most hits filed as inhibitors; 230,000 tested, 0.44% active; active = well fitted inhibition curve with a large enough effect, not every such curve was filed as active; inactive = no such curve, though single readings can be large or run the other way; note: % is set by controls: 0 for no effect and ±100 for the full control effect; nearly all actives have a fitted effect of over 30% in size
Target sequence (P63096 whole entry, looked up): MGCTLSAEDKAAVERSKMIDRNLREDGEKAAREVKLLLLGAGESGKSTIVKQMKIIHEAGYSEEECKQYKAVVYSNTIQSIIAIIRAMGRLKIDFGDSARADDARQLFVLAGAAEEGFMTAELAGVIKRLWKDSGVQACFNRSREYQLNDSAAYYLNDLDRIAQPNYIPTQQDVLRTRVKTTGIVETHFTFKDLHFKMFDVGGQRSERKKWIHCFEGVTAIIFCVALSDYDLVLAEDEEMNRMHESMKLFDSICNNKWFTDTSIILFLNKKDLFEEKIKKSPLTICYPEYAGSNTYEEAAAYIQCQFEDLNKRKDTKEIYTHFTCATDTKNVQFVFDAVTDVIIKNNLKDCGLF
The depositor's hits bear a star; ? = inconclusive; nt = not tested or not shown; [ ] = remark or other dose. Unless noted, calls come from the whole dose curve; as a rule, active = well fitted curve in the direction sought with a large enough effect; inconclusive = small, poorly fitted or top-dose-only effect, or another doubt; inactive = no such curve, though single readings can be large; an effect the other way counts as inactive or inconclusive. Potency is the fitted concentration of half-maximal effect.

SMILES	BRCA1 expr act	ERG-DNA inh	Apoferritin bind	RGS12 GoLoco inh
COc1ccccc1N1CCN(/N=C/c2ccc(Cl)c([N+](=O)[O-])c2)CC1	?	-2%	-12%	nt
COc1ccc(NC(=O)c2oc3c(c2C)-c2nn(Cc4ccccc4Cl)cc2CC3)cc1OC	nt	-11%	-3%	nt
O=c1[nH]c(SCc2ccccc2)ncc1S(=O)(=O)c1ccccc1	0%	nt	nt	nt
COc1ccc(NC(=O)c2cn(-c3ccccc3)nc2-c2cc3ccccc3o2)cc1	-3%	-3%	-16%	9%
COc1cccc(/C=C/C(=O)OCC(=O)c2ccc(C)c(C)c2)c1OC	35%	-3%	nt	nt
Cc1ccc(S(=O)(=O)Cc2nc(-c3ccc(C(=O)NCc4ccccc4)cc3)oc2C)cc1	nt	1%	-3%	nt
O=C(Nc1ccccc1)C1C2CCCCC21 (stereo not given)	57%	6%	-10%	nt
O/N=C(\c1ccc(Cl)cc1Cl)c1ncc(C(F)(F)F)cc1Cl	-46%	-5%	18µM*	12%
Cc1nc2ccc(NC(=O)N3CCSCC3)cc2s1	66%	-6%	-9%	8%
Cc1c(C(=O)NC2CC2)oc2ccccc12	23%	-19%	nt	nt
Clc1ccc(OCc2nc3ccccc3[nH]2)cc1	3.2µM*	3%	-5%	3%
O=C(O)CCc1cc(I)c(O)c(I)c1	nt	nt	-5%	-24%
S=C(NCc1ccco1)Nc1ccc(Br)cc1Cl	10µM*	-4%	-13%	2%
N/C(=N\OC(=O)c1ccccc1Cl)c1ccccn1	-45%	-2%	?	-6%
CS(=O)(=O)N1CCN(c2ccc(NC(=O)c3cccnc3Cl)cc2)CC1	15%	nt	-13%	-24%
NC(=O)[C@@H]1CCCN1Cc1ccc2c(c1)OCO2	nt	nt	nt	6%[14.2 µM]
O=C(Nc1ccc(F)cc1F)Nc1ccc(F)cc1F	10µM*	10%	-4%	10%
N#Cc1cccc(S(=O)(=O)N2CCN(S(=O)(=O)c3ccc4c(c3)OCCO4)CC2)c1	2%	nt	nt	nt
Cn1c2ccccc2c2ncn(CCC3=CCCCC3)c(=O)c21	10µM*	1%	-18%	nt
Clc1ccccc1CONc1ncnc2nonc12	10µM*	9%	-19%	15%
O=C(Cc1cccc(F)c1)NO	-14%	nt	nt	nt
CCOCc1nnc(NC(=O)c2ccc(OC)cc2)s1	13µM*	9%	2%	10%
Cc1cc(I)ccc1Nc1nc(NCCN2CCOCC2)nc(N2CCOCC2)n1	0%	nt	nt	nt
CC(=O)c1ccc(NC(=O)c2ccc3snnc3c2)cc1	?	0%	0%	nt
CC(C)NS(=O)(=O)c1ccc2[nH]c3nc(SCC(=O)Nc4ccc(F)c(F)c4)nnc3c2c1	0%	nt	nt	nt
SMILES	BRCA1 expr act	ERG-DNA inh	Apoferritin bind	RGS12 GoLoco inh
CC(=O)c1ccc(NC(=O)N2CCc3ccccc3C2)cc1	11µM*	0%	?	-3%
Cc1ccc(CONC(=O)c2ccccc2)cc1	2.2µM*	-2%	-2%	0%
O=C(c1ccco1)N1CCN(c2ccc(Cl)c(Cl)c2)CC1	13µM*	-10%	nt	nt
Fc1ccccc1NC(=S)NCCc1cccc(Cl)c1	7.9µM*	-2%	-21%	nt
c1ccc(CCNc2nc(-c3ccccn3)cs2)cc1	?	-8%	?	2%
CC(C)COc1ccc(CC(=O)NO)cc1	10%	nt	nt	nt
CCCCC/C(C=O)=C/c1ccccc1	nt	nt	nt	6%
O=C(Nc1ccc(CN2CCCCC2)cc1)Nc1ccccc1Cl	7.1µM*	4%	-19%	14%
c1ccc(-c2ccc(-n3ccnc3)cc2)cc1	10µM*	nt	-18%	nt
O=C(O)c1cc(NN=C2CCN(Cc3ccccc3)CC2)ccc1Cl	3.2µM*	3%	5%	-2%
O=S(=O)(Nc1ccc2nc(-c3ccc(Br)o3)[nH]c2c1)c1ccccc1	nt	nt	-19%	3%
CC(=O)c1ccc(NC(=S)NCCc2cccc(Cl)c2)cc1	3.2µM*	-2%	?	23%
COc1ccc(CCNC(=O)Cc2ccc([N+](=O)[O-])cc2)cc1OC	10%	-13%	-5%	6%
Nc1sccc1C(=O)c1ccc(Cl)cc1	6.3µM*	nt	-17%	6%
CCCCc1nc2c(c3c1C[C@H](C)OC3)CN(C(=O)C1CC1)CC2	nt	nt	nt	8%[14.2 µM]
Cc1ccc(CSc2nc3ccc(NC(=O)C(C)C)cc3s2)cc1	0%	1%	-9%	nt
COc1cc(OC)c(OC)cc1/C=C/c1cc[n+](C)c2ccccc12	-39%	nt	nt	nt
C=CCN1c2ccccc2[C@]23C[C@@H](C(=O)OC)N(S(=O)(=O)c4c(C)noc4C)C2=NC(C(=O)OC)=C(C(=O)OC)[C@H]13	nt	nt	nt	5%[14.2 µM]
O=C1CN(CCN2CC(=O)NC(=O)C2)CC(=O)N1	8%	nt	nt	nt
N#CN=c1snc(-c2ccccc2Cl)n1-c1ccc(F)cc1	-66%	nt	nt	nt
O=[N+]([O-])c1ccccc1N/N=C\c1ccccc1F	?	-11%	-8%	5%
COC(=O)COc1ccc(S(=O)(=O)NCCC2=CCCCC2)cc1C	-5%	-14%	5.6µM*	3%
CC[n+]1c(/C=C/C=C/N(C(C)=O)c2ccccc2)sc2ccccc21	-43%	14%	?	-177%
COc1ccc(NC(=O)c2ccc3snnc3c2)cc1	6.3µM*	13%	0%	1%
Fc1ccc(-c2cn3cc(Cc4ccc(Cl)cc4)sc3n2)cc1	4.5µM*	-10%	57%	nt
SMILES	BRCA1 expr act	ERG-DNA inh	Apoferritin bind	RGS12 GoLoco inh
CC1(C)C(=O)OC(C(=O)c2ccc(C(C)(C)C)cc2)C(C)(C)C1=O (stereo not given)	2%	5%	20µM*	-8%
C/C(=N/Nc1ccccc1C(=O)O)c1cccs1	10µM*	2%	-7%	nt
CCCc1ccc(C(=O)/C=C/N(C)C)cc1	13µM*	12%	-23%	0%
COc1ccc(/C=C/C(=O)Nc2cccc(S(=O)(=O)NC3=NCCCCC3)c2)cc1	7.9µM*	4%	-2%	11%
COc1ccc(-c2ccn(-c3cccc(F)n3)n2)cc1	3.2µM*	-3%	-21%	42%
C(=C\c1ccc2ccccc2n1)/c1cccnc1	-58%	nt	nt	nt
COc1ccc(-c2csc(NC3OC(=O)c4c3ccc(OC)c4OC)n2)cc1OC (stereo not given)	-55%	16%	5%	6%
